Test [1] deals with Thyrotropin receptor (Homo sapiens) (UniProt P16473). As to the kind of experiment: qHTS assay to identify small molecule antagonists of the thyroid stimulating hormone receptor (TSHR) signaling pathway (AID 1259385; calls by dose curve; also: nearly all actives have a fitted effect of over 20% in size). The gist of the method:
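TSHR-HEK293 cells (800/well) plated 18 h, then compounds with Ro20-1724 and TSH at 1.5 ng/mL final, 30 min at room temperature. cAMP quantified by HTRF (cAMP-d2/anti-cAMP-cryptate, 1 h); 15 concentrations in triplicate.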

The nature of test [2]: qHTS assay to identify small molecule agonists of the estrogen receptor alpha (ER-alpha) signaling pathway in the presence of an antagonist - cell viability counter screen (AID 1259386).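 Also: series mostly up to about 92 µM; cells exposed to compounds for 22 h at 37 °C before the viability read; nearly all actives have a fitted effect of over 30% in size.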 A digest of the protocol:
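ICI-182,780 at 10.0nM final accompanies the compound titration (15 concentrations, 22hr, 37C) on VM7Luc4E2 cells. The CellTiter-Fluor fluorescence readout runs in the same wells as the luciferase assay.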
Background: qHTS replaces the single test concentration by a dilution series.

Test [3] concerns the target Progesterone receptor (Homo sapiens) (UniProt P06401). As to the kind of experiment: qHTS assay to identify small molecule agonists of the progesterone receptor (PR) signaling pathway (AID 1346784; calls by dose curve; also: nearly all actives have a fitted effect of over 30% in size; also: potency is read from the fitted curve at half-maximal effect). The gist of the method:
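HEK 293T PR-UAS-bla reporter cells, 2% charcoal-stripped FBS; 6 hr settle at 37C/5% CO2, compound (DMSO) 16 hr, LiveBLAzer B/G FRET substrate 2 hr RT, fluorescence intensity read.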

The target is the same in test [4]. Put plainly: qHTS assay to identify small molecule antagonists of the progesterone receptor (PR) signaling pathway (AID 1346795; active = well fitted inhibition curve with a large enough effect in the signal ratio in the repeat runs, not every such curve was filed as active; the % refers to the signal ratio). The gist of the method: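 Beta-lactamase reporter, HEK293T PR-UAS-bla line; 2% charcoal-stripped FBS; 6 hr pre-incubation, 37C/5% CO2. Compound + R5020 1 nM final, 16 hr. LiveBLAzer B/G FRET substrate, 2 hr RT; fluorescence intensity read.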

The nature of test [5]: qHTS assay to identify small molecule antagonists of the progesterone receptor (PR) signaling pathway - cell viability counter screen (AID 1346798). Also: series mostly up to about 92 µM; nearly all actives have a fitted effect of over 50% in size. A digest of the protocol: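 Luminescence readout (CellTiter-Glo, 30 min, RT) of viability in PR-UAS-bla HEK293T cells exposed to compound and R5020 agonist for 16 hr at 37C, 5% CO2; run in the same wells as the beta-lactamase reporter read.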

Test [6] is described as follows: qHTS assay to identify small molecule agonists of the progesterone receptor (PR) signaling pathway - cell viability counter screen (AID 1346799; calls by dose curve; also: nearly all actives have a fitted effect of over 45% in size). A digest of the protocol: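 HEK293T PR-UAS-bla, 3,000 cells/well, 2% charcoal-stripped FBS; 6 h settle, compound 16 h at 37C/5% CO2; LiveBLAzer 2 h RT, then CellTiter-Glo 30 min RT, luminescence read.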
Test [7] can be described thus: qHTS assay to identify small molecule antagonists of the TGF-beta/Smad signaling pathway - cell viability counter screen (AID 1346824). Also: nearly all actives have a fitted effect of over 50% in size. The gist of the method: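 SBE-bla HEK 293T cells, incubated overnight, then compound plus 0.25 ng/mL TGF-beta1 (stock added) for 5 hr at 37 C. Viability was read in the same wells by CellTiter-Glo luminescence after 30 min at room temperature.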

A short description of test [8]: qHTS assay to identify small molecule agonists of the TGF-beta/Smad signaling pathway - cell viability counter screen (AID 1346829). Also: top concentration of the series differs between compounds; nearly all actives have a fitted effect of over 45% in size. A digest of the protocol:
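Compound-treated SBE-bla HEK 293T cells (5 hr, 37 C) were assessed for viability with CellTiter-Glo in parallel with the reporter read.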

The nature of test [9]: qHTS assay to identify small molecule agonists of the TGF-beta/Smad signaling pathway (AID 1346859; active = well fitted activation curve with a large enough effect in the signal ratio in the repeat runs, not every such curve was filed as active; the % refers to the signal ratio; also: series mostly up to about 77 µM). A digest of the protocol:
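Read-out: fluorescence at 460 and 530 nm (405 nm excitation) after a 2 hr room-temperature incubation with beta-lactamase FRET substrate. SBE-bla HEK 293T cells had been treated with test compounds for 5 hr at 37 C.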

For test [10], the target named is Thyrotropin-releasing hormone receptor (Homo sapiens) (UniProt P34981). As to the kind of experiment: qHTS assay to identify small molecule antagonists of the thyrotropin-releasing hormone receptor (TRHR) signaling pathway (AID 1346877; active = well fitted inhibition curve with a large enough effect in the repeat runs, not every such curve was filed as active; also: series mostly up to about 51 µM). The gist of the method:
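Screening used HEK293 cells engineered with TRHR, with a brief 5 min room-temperature compound exposure preceding addition of TRH to 1 nM. The read-out was kinetic calcium-dye fluorescence, concentration-response from 15 doses in triplicate.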

The target is the same in test [11]. Put plainly: qHTS assay to identify small molecule agonists of the thyrotropin-releasing hormone receptor (TRHR) signaling pathway (AID 1346891; calls by dose curve;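 also: HEK293 cells expressing TRHR with calcium dye readout; series mostly up to about 58 µM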). A digest of the protocol:
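HEK293/TRHR cells, 1500 per well, 18 h 37 °C; Ca dye 2 h 37 °C; pin-tool compound addition (agonist mode); kinetic fluorescence 3 min, 1 s reads; 15 concentrations, triplicate.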

Test [12] can be described thus: Human pregnane X receptor (PXR) small molecule agonists, qHTS cell viability counter screen (AID 1346977). Also: nearly all actives have a fitted effect of over 50% in size. A digest of the protocol: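 Fluorescence read-out (CellTiter-Fluor) of viability in PXR-Luc HepG2 cells, multiplexed with the luciferase agonist read. Compounds in DMSO added after 5hr plating; 24hr total exposure at 37C, 5% CO2.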
Test [13] can be described thus: Caspase-3/7 induction in HepG2 cells by small molecules, qHTS assay (AID 1346978). Also: nearly all actives have a fitted effect of over 15% in size. The gist of the method:
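Wild-type HepG2 cells, 2,000/well, settled 5 hr at 37 C and 5% CO2, then compound-treated for 17 hr; caspase-3/7 activity read by luminescent Caspase-Glo 3/7 after 30 min at room temperature.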

The nature of test [14]: Caspase-3/7 induction in CHO-K1 cells by small molecules, qHTS cell viability counter screen (AID 1346979). Also: nearly all actives have a fitted effect of over 35% in size. The gist of the method: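 CHO-K1 wt, 1,500 cells/well; 5hr pre-incubation 37C/5% CO2; compound pin transfer (DMSO); 16hr exposure; CellTiter-Fluor added, 1hr, fluorescence read.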
Test [15] can be described thus: Caspase-3/7 induction in CHO-K1 cells by small molecules, qHTS assay (AID 1346980). Also: nearly all actives have a fitted effect of over 15% in size. The gist of the method:
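Wild-type CHO-K1 cells exposed to compounds for 17hr at 37 C, 5% CO2. Caspase-3/7 activity then measured by Caspase-Glo 3/7 luminescence after 30min at room temperature.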

Test [16] in a line: Caspase-3/7 induction in HepG2 cells by small molecules, qHTS cell viability counter screen (AID 1346981). Also: series mostly up to about 92 µM; nearly all actives have a fitted effect of over 30% in size. The gist of the method:
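Multiplexed with the caspase-3/7 assay: HepG2 cells, 16 hr compound treatment, CellTiter-Fluor viability detection by fluorescence.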

Test [17] has as its target Nuclear receptor subfamily 1 group I member 2 (Homo sapiens) (UniProt O75469). Put plainly: Human pregnane X receptor (PXR) small molecule agonists, qHTS assay (AID 1346982). Also: nearly all actives have a fitted effect of over 35% in size. Also: potency is read from the fitted curve at half-maximal effect. The gist of the method: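 We seeded PXR-Luc HepG2 cells in assay medium containing 5% charcoal-stripped FBS, added compounds 5 hr later, incubated 24 hr, and read luminescence with ONE-Glo reagent.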

Test [18] addresses Nuclear receptor subfamily 1 group I member 2 (Rattus norvegicus) (UniProt Q9R1A7). Put plainly: Rat pregnane X receptor (rPXR) activation by small molecules, qHTS assay (AID 1346983). Also: nearly all actives have a fitted effect of over 20% in size. To be noted: rPXR luciferase reporter cells, One-Glo luminescence, 24 h; stronger effect = higher value. A digest of the protocol: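 Cell-based rPXR activation assay: rPXR cells, 2,000 per well, rested 5hr at 37 C, then exposed to compounds in DMSO for 24 hr at 37 C. Luciferase activity read by One-Glo luminescence after 30 min at room temperature.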

In test [19] the target is Nuclear receptor subfamily 1 group I member 2 (Homo sapiens) (UniProt O75469). Put plainly: CYP3A4 induction through human pregnane X receptor (PXR) by small molecules, qHTS assay (AID 1346984). Also: nearly all actives have a fitted effect of over 40% in size. The gist of the method:
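qHTS, concentration-response format: HepG2 DPX-2 line, PXR/CYP3A4-luc. Exposure 24 h, 37C. Substrate Luciferin-IPA 3uM final, 3 h. Detection One-Glo, 30 min RT.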

For test [20] the target is unchanged. As to the kind of experiment: Human pregnane X receptor (PXR) activation by small molecules, qHTS assay (AID 1346985). Also: nearly all actives have a fitted effect of over 40% in size. A digest of the protocol:
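DPX-2 cells (HepG2 co-transfected with a PXR response element and a CYP3A4-promoter luciferase construct) were seeded at 2,000 per well, rested 5 hr at 37C, then exposed to DMSO-dissolved compounds for 24 hr. Activation was read as luciferase luminescence.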

Results filed as inconclusive are left out. More than one record can exist for a structure, and the calls need not agree. Activity calls are given as the source filed them. Unless noted, calls follow the shape of the dose curve; as a rule, active = well fitted curve in the direction sought with a large enough effect in the repeat runs; inconclusive = weak or mixed curves; inactive = no such curve, though single readings can be large; an effect the other way counts as inactive or inconclusive.

Our source for the outcome, Potency and max activation values is PubChem BioAssay (Tox21).
% is scaled to controls: 0 for no effect and ±100 for the full control effect.

Sequence of Thyrotropin-releasing hormone receptor (Homo sapiens) (P34981 whole entry, looked up): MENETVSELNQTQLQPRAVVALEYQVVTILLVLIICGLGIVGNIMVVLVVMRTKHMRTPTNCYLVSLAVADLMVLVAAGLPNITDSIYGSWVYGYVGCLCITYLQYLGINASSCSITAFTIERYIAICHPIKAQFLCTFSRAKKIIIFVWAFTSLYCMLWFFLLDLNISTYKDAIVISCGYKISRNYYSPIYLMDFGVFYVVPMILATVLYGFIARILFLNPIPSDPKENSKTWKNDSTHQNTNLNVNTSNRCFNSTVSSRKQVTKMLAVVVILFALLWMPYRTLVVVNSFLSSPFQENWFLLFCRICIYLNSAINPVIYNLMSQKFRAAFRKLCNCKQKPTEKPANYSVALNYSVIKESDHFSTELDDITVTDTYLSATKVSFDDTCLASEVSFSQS
Sequence of Progesterone receptor (Homo sapiens) (P06401 whole entry, looked up): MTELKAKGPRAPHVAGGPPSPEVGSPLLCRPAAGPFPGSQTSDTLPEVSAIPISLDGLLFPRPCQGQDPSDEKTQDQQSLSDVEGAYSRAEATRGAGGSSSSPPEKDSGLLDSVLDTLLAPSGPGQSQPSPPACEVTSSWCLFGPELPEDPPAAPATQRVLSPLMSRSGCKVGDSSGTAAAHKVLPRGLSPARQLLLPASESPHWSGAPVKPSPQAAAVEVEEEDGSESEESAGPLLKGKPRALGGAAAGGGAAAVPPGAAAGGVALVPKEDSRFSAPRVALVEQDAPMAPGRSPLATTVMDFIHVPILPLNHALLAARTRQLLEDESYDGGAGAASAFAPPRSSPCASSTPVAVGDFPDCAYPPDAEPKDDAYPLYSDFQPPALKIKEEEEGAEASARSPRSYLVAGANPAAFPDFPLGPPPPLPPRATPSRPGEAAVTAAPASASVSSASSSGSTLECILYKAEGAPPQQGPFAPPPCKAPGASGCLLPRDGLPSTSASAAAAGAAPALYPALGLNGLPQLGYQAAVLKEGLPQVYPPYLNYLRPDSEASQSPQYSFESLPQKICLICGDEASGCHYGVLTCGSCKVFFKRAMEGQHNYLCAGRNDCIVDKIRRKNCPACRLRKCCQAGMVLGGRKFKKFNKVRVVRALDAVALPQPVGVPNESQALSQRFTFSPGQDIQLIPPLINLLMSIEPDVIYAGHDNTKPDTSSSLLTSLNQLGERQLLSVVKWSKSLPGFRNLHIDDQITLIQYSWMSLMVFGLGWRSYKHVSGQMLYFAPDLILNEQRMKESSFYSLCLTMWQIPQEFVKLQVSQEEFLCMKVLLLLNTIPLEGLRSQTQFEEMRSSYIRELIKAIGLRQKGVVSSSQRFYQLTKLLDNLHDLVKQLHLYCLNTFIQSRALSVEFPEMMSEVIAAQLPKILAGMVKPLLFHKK
Sequence of Nuclear receptor subfamily 1 group I member 2 (Homo sapiens) (O75469 whole entry, looked up): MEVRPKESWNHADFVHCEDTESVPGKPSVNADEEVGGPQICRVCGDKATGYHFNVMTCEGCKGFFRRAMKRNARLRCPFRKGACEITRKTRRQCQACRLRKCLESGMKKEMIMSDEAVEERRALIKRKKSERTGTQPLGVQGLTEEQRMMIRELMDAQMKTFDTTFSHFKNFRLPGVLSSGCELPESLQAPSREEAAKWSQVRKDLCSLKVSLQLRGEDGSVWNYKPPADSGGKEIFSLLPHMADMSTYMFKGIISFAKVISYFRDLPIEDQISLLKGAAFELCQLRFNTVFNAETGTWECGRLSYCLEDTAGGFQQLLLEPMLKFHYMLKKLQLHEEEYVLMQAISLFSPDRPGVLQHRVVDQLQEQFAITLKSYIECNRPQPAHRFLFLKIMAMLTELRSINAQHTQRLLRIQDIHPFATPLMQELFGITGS
Sequence of Thyrotropin receptor (Homo sapiens) (P16473 whole entry, looked up): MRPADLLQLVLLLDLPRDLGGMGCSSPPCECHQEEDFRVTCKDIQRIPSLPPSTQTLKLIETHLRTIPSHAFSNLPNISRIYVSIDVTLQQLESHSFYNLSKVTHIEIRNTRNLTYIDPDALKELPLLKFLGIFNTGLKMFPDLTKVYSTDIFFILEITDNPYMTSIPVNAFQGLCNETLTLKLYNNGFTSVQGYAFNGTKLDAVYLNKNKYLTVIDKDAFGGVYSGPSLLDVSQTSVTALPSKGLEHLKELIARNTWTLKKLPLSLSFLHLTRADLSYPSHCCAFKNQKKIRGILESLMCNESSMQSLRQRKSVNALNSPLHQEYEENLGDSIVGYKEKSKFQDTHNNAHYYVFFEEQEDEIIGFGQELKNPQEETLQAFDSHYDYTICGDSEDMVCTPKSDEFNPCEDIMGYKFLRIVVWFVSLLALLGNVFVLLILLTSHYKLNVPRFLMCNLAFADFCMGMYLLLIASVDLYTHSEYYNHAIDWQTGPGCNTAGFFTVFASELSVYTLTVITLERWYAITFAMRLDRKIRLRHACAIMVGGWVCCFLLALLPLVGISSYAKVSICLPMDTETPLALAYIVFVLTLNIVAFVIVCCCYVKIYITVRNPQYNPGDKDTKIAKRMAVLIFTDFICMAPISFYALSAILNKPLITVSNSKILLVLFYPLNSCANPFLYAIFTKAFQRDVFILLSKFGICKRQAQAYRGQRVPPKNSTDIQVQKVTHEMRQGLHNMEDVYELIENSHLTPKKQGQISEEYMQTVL
Sequence of Nuclear receptor subfamily 1 group I member 2 (Rattus norvegicus) (Q9R1A7 whole entry, looked up): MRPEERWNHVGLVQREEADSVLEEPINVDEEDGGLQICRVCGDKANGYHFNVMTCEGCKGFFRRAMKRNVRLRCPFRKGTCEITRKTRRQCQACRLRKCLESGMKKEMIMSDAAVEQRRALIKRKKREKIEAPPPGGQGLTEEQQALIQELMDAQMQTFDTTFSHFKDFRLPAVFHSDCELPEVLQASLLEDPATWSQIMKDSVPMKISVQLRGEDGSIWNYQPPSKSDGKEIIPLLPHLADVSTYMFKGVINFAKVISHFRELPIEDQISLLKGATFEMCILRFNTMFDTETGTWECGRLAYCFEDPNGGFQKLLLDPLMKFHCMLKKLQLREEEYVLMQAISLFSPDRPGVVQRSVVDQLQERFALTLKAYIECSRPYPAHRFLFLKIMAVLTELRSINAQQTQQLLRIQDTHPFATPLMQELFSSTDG

On to `Oc1cc(Cl)ccc1Cl`, for which the call in test [1] and in [9] was inactive. Moreover, the Potency result in test [2], in test [3], in [4], in test [5], in test [6] and in [7] was “inactive” each time. The Potency result in test [8], in [10], in [11], in test [12], in test [13] and in test [14] was “inactive” in each case. In addition, the Potency entry in test [15], in test [16] and in test [17] was “inactive” throughout.

In the case of `C1=Cc2cccc3cccc1c23`, the outcome in test [1] and in [9] was inactive. Besides, the Potency result in test [2], in [4], in test [5], in test [6], in test [7] and in test [8] was “inactive” each time. Further, the Potency result in test [10], in test [11], in [12], in test [13], in test [14] and in test [15] was “inactive” each time. In test [17], the Potency result is “inactive”. Besides, the Potency in [3] is 60.1 µM (active) and inactive.

For `NCc1cccnc1`, the call in test [1], in test [9], in [19] and in [20] was inactive. Also, the Potency entry in test [2], in [3], in test [4], in test [5], in test [6] and in test [7] was “inactive” each time. Further, the Potency entry in test [8], in test [10], in test [11], in test [12], in [13] and in test [14] was “inactive” throughout. For the same molecule, the Potency result in test [15], in test [16] and in [17] was “inactive” in each case. Also, in test [18], the max activation is -2.22% (inactive).

For `CCCCCCCCOC(=O)c1ccccc1C(=O)OCCCCCCCC`, the molecule was classed as inactive in test [1], in test [9], in [19] and in test [20]. The Potency entry in test [2], in [3], in test [4], in test [5], in test [6] and in test [7] was “inactive” throughout. For the same molecule, the Potency result in [8], in [10], in test [11], in test [12], in [13] and in [14] was “inactive” each time. For the same molecule, the Potency result in test [15] and in test [16] was “inactive” in each case. Also, the Potency in [17] was 68.4 µM (active) and inactive. For the same molecule, in test [18], the max activation was -0.303% (inactive).

For `Nn1cnnc1`, the molecule was classed as inactive in [1] and in test [9]. The Potency result in test [2], in test [3], in test [4], in [5], in [6] and in test [7] was “inactive” throughout. Further, the Potency result in test [8], in [10], in test [11], in test [12], in test [13] and in test [14] was “inactive” each time. Besides, the Potency result in [15], in [16] and in test [17] was “inactive” each time.

Regarding `Nc1cccnc1`, the call in [1] and in test [9] was inactive. Besides, the Potency entry in test [2], in test [3], in test [4], in test [5], in test [6] and in [7] was “inactive” each time. Moreover, the Potency entry in test [8], in [10], in test [11], in test [12], in [14] and in test [15] was “inactive” each time. Moreover, the Potency entry in test [16] and in [17] was “inactive” throughout.

As for `CCN(N=O)C(N)=O`, the outcome in test [1] and in test [9] was inactive. The Potency entry in test [2], in test [3], in test [4], in [5], in [6] and in [7] was “inactive” in each case. In addition, the Potency entry in [8], in [10], in [11], in [12], in test [14] and in test [15] was “inactive” in each case. In addition, the Potency result in test [17] is “inactive”.
